Assay results published in the supplement of paper PMC9117331.
Structures can show the parent of a compound that is named as a salt.

Columns and labels:
Details in all cases: 0.5 µM; time after treatment 48 h; PC9 signalome
PC9 [1] = assay: AKT reporter activity score (signed KS statistic vs DMSO) (signed KS statistic (-1 to 1)); higher = stronger activation of the pathway reporter relative to DMSO
PC9 [2] = assay: RAR reporter activity score (signed KS statistic vs DMSO) (signed KS statistic (-1 to 1)); higher = stronger activation of the pathway reporter relative to DMSO
PC9 [3] = assay: PKC reporter activity score (signed KS statistic vs DMSO) (signed KS statistic (-1 to 1)); higher = stronger activation of the pathway reporter relative to DMSO
PC9 [4] = assay: PKA reporter activity score (signed KS statistic vs DMSO) (signed KS statistic (-1 to 1)); higher = stronger activation of the pathway reporter relative to DMSO
PC9 [5] = assay: p38 reporter activity score (signed KS statistic vs DMSO) (signed KS statistic (-1 to 1)); higher = stronger activation of the pathway reporter relative to DMSO
PC9 [6] = assay: HIF reporter activity score (signed KS statistic vs DMSO) (signed KS statistic (-1 to 1)); higher = stronger activation of the pathway reporter relative to DMSO
PC9 [7] = assay: ERK reporter activity score (signed KS statistic vs DMSO) (signed KS statistic (-1 to 1)); higher = stronger activation of the pathway reporter relative to DMSO
PC9 [8] = assay: JNK reporter activity score (signed KS statistic vs DMSO) (signed KS statistic (-1 to 1)); higher = stronger activation of the pathway reporter relative to DMSO
PC9 [9] = assay: WNT reporter activity score (signed KS statistic vs DMSO) (signed KS statistic (-1 to 1)); higher = stronger activation of the pathway reporter relative to DMSO
PC9 [10] = assay: NFkB reporter activity score (signed KS statistic vs DMSO) (signed KS statistic (-1 to 1)); higher = stronger activation of the pathway reporter relative to DMSO
PC9 [11] = assay: YAP/TAZ reporter activity score (signed KS statistic vs DMSO) (signed KS statistic (-1 to 1)); higher = stronger activation of the pathway reporter relative to DMSO

Compound	AKT reporter activity score (PC9 [1])	RAR reporter activity score (PC9 [2])	PKC reporter activity score (PC9 [3])	PKA reporter activity score (PC9 [4])	p38 reporter activity score (PC9 [5])	HIF reporter activity score (PC9 [6])	ERK reporter activity score (PC9 [7])	JNK reporter activity score (PC9 [8])	WNT reporter activity score (PC9 [9])	NFkB reporter activity score (PC9 [10])	YAP/TAZ reporter activity score (PC9 [11])
O=C(/C=C/c1cccc(S(=O)(=O)Nc2ccccc2)c1)NO [Belinostat (PXD101)]	-0.067	0.675	0.12	-0.172	-0.223	0.488	-0.315	-0.122	0.155	0.0869	0.484
COc1cc2ncnc(Nc3ccc(F)c(Cl)c3)c2cc1OCCCN1CCOCC1 [Gefitinib (Iressa)]	-0.363	0.5	0.0998	-0.3	-0.282	0.136	-0.664	0.166	0.25	0.184	0.4
Cn1c(=O)c(F)c(Nc2ccc(I)cc2F)c2c(=O)n(C[C@@H](O)CO)cnc21	0.104	0.28	0.0748	-0.176	0.193	0.0238	-0.525	0.245	-0.0866	0.274	0.513
CCN1CCN(Cc2ccc(-c3cc4c(N[C@H](C)c5ccccc5)ncnc4[nH]3)cc2)CC1	-0.376	0.505		-0.379	-0.36	0.189	-0.726	0.193	0.184	0.161	0.381
Nc1ncnc2c1c(-c1cnc3[nH]ccc3c1)nn2C1CCCC1	-0.463	0.646	0.116		-0.374	0.183	-0.379	-0.111	0.0862	0.128	0.258
Cc1ccc(C(=O)N(CCCN)[C@@H](c2oc3cc(Cl)ccc3c(=O)c2Cc2ccccc2)C(C)C)cc1			0.176		-0.278	0.473	-0.378	-0.131		0.169	
COc1ccc(-c2ccc3c(N4CCOCC4)nc(N4C[C@@H](C)O[C@@H](C)C4)nc3n2)cc1CO	-0.124	-0.302	-0.0717	-0.114	-0.0964	-0.246	0.079	0.0459	0.0519	0.0599	-0.085
CN1CCN(c2nc(C3=C(c4c[nH]c5ccccc45)C(=O)NC3=O)c3ccccc3n2)CC1 [Sotrastaurin (AEB071)]	0.195	-0.104	0.0333	0.144	0.268	0.0348	-0.0912	0.155	0.0742	-0.26	-0.0765
COc1ccc(-c2ccc3c(N4CCOC[C@@H]4C)nc(N4CCOC[C@@H]4C)nc3n2)cc1CO	-0.0864	-0.11	0.0766		-0.297	-0.151	-0.211	-0.189	0.13	0.178	0.166
CC(C)CC(=O)Nc1n[nH]c2c1CN(C(=O)C1CCN(C)CC1)C2(C)C	-0.35	0.417		-0.15	-0.296	0.227	-0.107	-0.179	0.117	0.167	0.244
CC(C)n1nc(-c2cc3cc(O)ccc3[nH]2)c2c(N)ncnc21	-0.0564	-0.222	-0.0669	0.116	0.0578	-0.329	-0.108	-0.0693	0.0845	0.195	0.186
C=CC(=O)N1CCC[C@@H](n2nc(-c3ccc(Oc4ccccc4)cc3)c3c(N)ncnc32)C1	-0.461	0.562			-0.409	0.169	-0.667	-0.17	0.283		0.322
C=CC(=O)Nc1ccc2ncnc(Nc3cccc(Br)c3)c2c1					-0.268	0.234	-0.724				0.467
Cc1nc(NC(=O)N2CCC[C@H]2C(N)=O)sc1-c1ccnc(C(C)(C)C(F)(F)F)c1 [Alpelisib (BYL719)]	-0.308	0.0272	-0.0493	-0.0979	0.131	-0.123	0.0754	-0.0947	0.0988	0.0495	-0.125
CN(C)C/C=C/C(=O)Nc1cc2c(Nc3ccc(F)c(Cl)c3)ncnc2cc1O[C@H]1CCOC1 [Afatinib (BIBW2992)]	-0.37		0.191		0.229	0.0949	-0.615	0.173	0.34	0.208	0.397
C=CC(=O)Nc1cccc(Oc2nc(Nc3ccc(N4CCN(C)CC4)cc3)ncc2Cl)c1		0.418	0.125		-0.271	0.164	-0.662	0.152	0.124	0.166	0.333
Cc1[nH]nc2ccc(-c3cncc(OC[C@@H](N)Cc4ccccc4)c3)cc12	-0.173	-0.385	-0.0808	-0.173	0.056	-0.128	-0.166	0.272	0.113		-0.247
CO[C@H]1C[C@@H]2CC[C@@H](C)[C@@](O)(O2)C(=O)C(=O)N2CCCC[C@H]2C(=O)O[C@H]([C@H](C)C[C@@H]2CC[C@@H](O)[C@H](OC)C2)CC(=O)[C@H](C)/C=C(\C)[C@@H](O)[C@@H](OC)C(=O)[C@H](C)C[C@H](C)/C=C/C=C/C=C/1C [Rapamycin (Sirolimus)]	0.0788	-0.291	-0.0424	0.0838	-0.0405	-0.242	0.0931	-0.0966	0.0535	0.0606	0.12
CN1CC[C@H](c2c(O)cc(O)c3c(=O)cc(-c4ccccc4Cl)oc23)[C@H](O)C1 [Flavopiridol hydrochloride]				-0.608	-0.475	0.353	-0.633	-0.208	0.153	0.123	0.371
C[C@@H](Oc1cc(-n2cnc3ccc(CN4CCN(C)CC4)cc32)sc1C(N)=O)c1ccccc1C(F)(F)F	-0.183	0.399		0.141	0.183	0.347	-0.139	0.0494	0.141	0.0742	
C[C@H](NC(=O)Cc1cc(F)cc(F)c1)C(=O)N[C@@H]1C(=O)N(C)c2ccccc2-c2ccccc21	-0.303	0.0626	0.0325	-0.0914	0.0414	-0.0336	-0.123	-0.138	-0.0477	-0.12	-0.114
COc1cccc2c1C(=O)c1c(O)c3c(c(O)c1C2=O)C[C@@](O)(C(C)=O)C[C@@H]3O[C@H]1C[C@H](N)[C@H](O)[C@H](C)O1 [Daunorubicin HCl (Daunomycin HCl)]					-0.245		-0.431	0.068	0.915	0.693	
